# Lassa entry inh: Lassa virus entry inhibition; Lassa virus pseudotype entry inhibition, cell reporter; Potency, µM (doses to about 37.9 µM), for inactives: at the highest dose activity change, negative = inhibition, usual class: inhibitors; actives 1.2% (n = 300,000); calls by dose curve; tested in HEK293 cells; note: potency is the fitted concentration of half-maximal effect; nearly all actives have a fitted effect of over 50% in size
# Vaccinia mCherry: vaccinia inhibition (mCherry reporter); Vaccinia virus mCherry reporter infection, fluorescence; AID 720579; Potency, µM (titrated, usually from 36.5 µM), inactives show at the highest dose activity change, negative = inhibition, actives largely listed as inhibitors; actives 0.63% (n = 310,000); calls by dose curve; tested in A549 cells; note: potency is the fitted concentration of half-maximal effect; nearly all actives have a fitted effect of over 35% in size
# HCMV inh: human cytomegalovirus inhibition. activity change, negative = inhibition, % at 57.5 µM. AID 1259415. actives 4.5% (n = 410,000). HFF cells, HCMV-luciferase reporter, 72 h; stronger effect = lower value; in the data active = activity change below about -60%; inconclusive = no clear call, values can overlap the other calls; inactive = above about -39%
#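 Steps: HFFs plated, 16 h 37C; compounds added; HCMV-luciferase added to MOI 1 PFU/cell; 72 h 37C; OneGlo reagent, 5 min room temperature; luminescence read, normalized to controls.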
# Vaccinia Venus: vaccinia inhibition (Venus reporter); Vaccinia virus Venus reporter expression, fluorescence; Potency, µM (titrated, usually from 36.5 µM), without a hit: top-dose activity change, negative = inhibition, most hits filed as inhibitors; actives 0.46% (n = 330,000); calls by dose curve; tested in A549 cells; note: potency is the fitted concentration of half-maximal effect; nearly all actives have a fitted effect of over 30% in size
# FMDV antiviral: antivirals against foot and mouth disease virus | FMDV antiviral cell-based qHTS | AID 1159524 | actives 1.2% (n = 410,000) | Potency, µM (titrated, usually from 57.9 µM), for the others: at the top dose activity change, negative = inhibition, most hits filed as inhibitors; calls by dose curve; tested in HEK293T cells; note: read-out not given here; potency is the fitted concentration of half-maximal effect; nearly all actives have a fitted effect of over 45% in size
# Marburg entry inh: inhibitors of Marburg virus binding or cell entry | Potency, µM (titrated, usually from 37.8 µM), inactives show top-dose activity change, negative = inhibition, usual class: inhibitors | actives 1.8% (n = 300,000) | Marburg virus pseudotyped entry inhibition, cell reporter | AID 540276; calls by dose curve; tested in HEK293 cells; note: potency is the fitted concentration of half-maximal effect
# Starred values were filed as active, the others as inactive; i = inactive; ? = inconclusive; nt = no result given; [ ] = dose if it differs, or a comment. Only some compounds are listed: those with a hit (about 6.5% of all), similar ones and a draw of the others. % is set by controls: 0 for no effect and ±100 for the full control effect.
SMILES,Lassa entry inh,Vaccinia mCherry,HCMV inh,Vaccinia Venus,FMDV antiviral,Marburg entry inh
CCCc1[nH]nc2c1C(c1ccncc1)C(C#N)=C(N)O2 (stereo not given),3%,nt,-24,-12%,-3%,0%
COc1ccc(CC(=O)Nc2nc(-c3ccc(F)c(F)c3)cs2)cc1,?,-4%,?,-6%,?,?
COc1ccc2c(c1OC)C(=O)N1c3ccccc3C(=O)N(Cc3ccco3)C21 (stereo not given),nt,-1%,nt,-8%,nt,nt
CC[C@H](C)C1OC(=O)[C@@H](C)[C@@H](CC)NC(=O)[C@H](C)N(C)C(=O)C(C)(C)C(=O)C(C)NC(=O)[C@H](Cc2ccc(OC)cc2)N(C)C(=O)[C@H](C(C)C)N(C)C(=O)CNC(=O)[C@H](CC(C)C)N(C)C(=O)CNC1=O (stereo not given in full),nt,0.89µM*,nt,1µM*,-6%,nt
CC(C)(C)c1cc(/C=N/NC(=O)Cc2nc3ccccc3[nH]2)cc(C(C)(C)C)c1O,-2%,nt,-79*,-4%,-24%,-3%
Cc1cc(C)c(C#N)c(SCc2ccccc2[N+](=O)[O-])n1,0%,i,-97*,-4%,0%,-7%
Cc1ccc(NC(=O)C(=O)NCc2ccc(Cl)cc2)cc1,-2%[46.1 µM],-9%,-6,-4%,-3%,nt
Cn1c(=O)c2c(nc(N3CCOCC3)n2Cc2ccccc2Cl)n(C)c1=O,0%[46.1 µM],-11%,-9,-17%,-1%,2%[46.1 µM]
COc1cc2c(cc1OC)C(C(=O)O)C(c1ccc3c(c1)OCO3)N(C)C2=O (stereo not given),nt,nt,-3,nt,nt,nt
Cc1ccc(NC(=O)c2ccc(C)cc2)cc1,nt,-14%,88,-9%,-5%,nt
CC(C)Oc1ccc(Nc2cc3c(cn2)cc(-c2cccc(C(F)(F)F)c2)n3C)cc1,nt,nt,-5,nt,nt,nt
COc1ccc(C2C=C(c3ccc(Br)cc3)Nc3nnnn32)c(OC)c1 (stereo not given),-9%[46.1 µM],-3%,-72*,-18%,-5%,nt
CCC(C)n1c(NC(=O)c2ccccc2)c(C#N)c2nc3ccccc3nc21 (stereo not given),?,nt,-39,?,11µM*,?
CCOC(=O)[C@H](C)Oc1ccc2c(C)cc(=O)oc2c1C(C)=O,nt,nt,nt,nt,nt,15%
C[C@H]1Cc2c(COc3ccccc3)nc3c(c2CO1)CN(C(=O)c1cccnc1)CC3,?,nt,nt,nt,nt,7%[14.2 µM]
COC(=O)c1cc2sccc2n1Cc1nc(-c2ccc(C)cc2)oc1C,nt,-11%,-16,1%,-13%,?
C[C@H]1CCCCO[C@@H](CN(C)CC2CC2)[C@@H](C)CN([C@@H](C)CO)C(=O)c2cc(NS(=O)(=O)c3ccccc3)ccc2O1,nt,nt,-27,nt,nt,nt
CC(C)(C)N(NC(=O)c1ccccc1)C(=O)c1ccc(C(=O)N(NC(=O)c2ccccc2)C(C)(C)C)cc1,26%,?,-60*,-17%,-23%,1%
C/C=C(\C)C(=O)NCCN1Cc2ccccc2OC(c2ccccc2OC)C1 (stereo not given),nt,-21%,nt,-7%,16%,nt
CCCCOC(=O)Nc1cc(Cl)ccc1C,6%,nt,-81*,-12%,2%,3%[46.1 µM]
O=C1OCc2cc(NS(=O)(=O)c3cccs3)ccc21,28%,-12%,-63*,-5%,nt,1%
O=C1NC(=O)C(=Cc2ccc(SC3CCCCC3)o2)C(=O)N1,-28%,nt,172,nt,18µM*,15%
COc1cc2cc(CNc3ccc(C)cc3)c(=O)n(CC(=O)Nc3ccc(C(C)C)cc3)c2cc1OC,1%[46.1 µM],-21%,-105*,-7%,9%,nt
CCOC(=O)CSC1=C(C#N)[C@H](c2ccc(OC)cc2)C2=C(CC(C)(C)CC2=O)N1,nt,nt,nt,nt,nt,-13%
Cc1nc([N+](=O)[O-])cn1CC(O)c1ccc2c(c1)OCO2 (stereo not given),nt,-13%,nt,-10%,nt,nt
SMILES,Lassa entry inh,Vaccinia mCherry,HCMV inh,Vaccinia Venus,FMDV antiviral,Marburg entry inh
Cn1nc(CC(=O)NCc2ccc(C(F)(F)F)cc2)c2ccccc2c1=O,-23%,nt,21,nt,16µM*,?
O=C(c1cnn2cccnc12)N1CCOc2ccc(C(O)C(c3ccccc3)c3ccccc3)cc2C1 (stereo not given),nt,?,nt,?,-6%,nt
NC(CSC(c1ccccc1)(c1ccccc1)c1ccccc1)C(=O)O (stereo not given),-25%[46.1 µM],?,31,-25%,-10%,-28%
CCOC1=C2[C@@H](CN(S(=O)(=O)c3ccccc3C)[C@H]2c2ccc(Cl)cc2)[C@H]2C(=O)N(c3ccccc3)C(=O)[C@H]2C1,nt,i,-25,-15%,-18%,nt
COc1ccc(Cl)c2sc(N(CCN(C)C)C(=O)CCS(=O)(=O)c3ccc(C)cc3)nc12,0%,-30%,6,-9%,-29%,5%[46.1 µM]
Fc1ccccc1-c1nnc2ccc3ccccc3n12,9%[46.1 µM],i,46,-16%,-17%,2%[46.1 µM]
CS(=O)(=O)N1CCC2(CCCN(C(=O)Nc3ccccc3)C2)CC1,nt,nt,nt,nt,22%,nt
COc1ccc(C2Nc3ccc(NC(C)=O)cc3C(=O)N2Cc2cccc(Cl)c2)cc1COc1ccc(NC(C)=O)cc1 (stereo not given),nt,-2%,nt,-15%,nt,nt
COc1ccc(OC)c(/C=C/c2c([N+](=O)[O-])c(=O)n(C)c(=O)n2C)c1,nt,-25%,-5,-19%,-23%,-29%[46.1 µM]
Cc1ccc(OCC(=O)Nc2ccc(C(=O)OCc3cc(=O)n4ccsc4n3)cc2)cc1C,-9%[46.1 µM],-15%,1,-13%,35µM*,nt
CC(C)CC1c2[nH]c3ccccc3c2CCN1C(=O)c1cnccn1 (stereo not given),?,-23%,2,20%,29%,2.8µM*
Cc1ccc2oc(-c3ccc(C)c(NC(=O)COc4ccccc4C)c3)nc2c1,nt,-8%,nt,-21%,nt,nt
CCn1c2c(c(=O)n3ncc(C(=O)N4CCN(c5ccc(Cl)cc5)CC4)c13)CN(Cc1ccc(OC)cc1)CC2,?,?,?,-28%,?,nt
O=C(Nc1ccc(Cl)c([N+](=O)[O-])c1)c1ccc(NCCCN2CCOCC2)c([N+](=O)[O-])c1,-2%,nt,-20,nt,8%,6.5µM*
CN1C(=O)c2ccc(C(=O)Nc3cccnc3)cc2C1=O,?,i,-7,6%,2%,-10%[46.1 µM]
COc1ccc(NC(=O)c2c(-c3ccccc3Cl)noc2C)c(OC)c1,?,i,-34,-6%,-1%,15µM*
COc1ccc(-c2cc(N)n(S(=O)(=O)c3ccc(F)cc3)n2)cc1OC,nt,7.1µM*,-26,?,?,nt
CC(C)NC(=O)NC(=O)COC(=O)c1ccccc1O,7%[46.1 µM],-1%,24,-2%,0%,-3%[46.1 µM]
COC(=O)c1ccccc1NS(=O)(=O)c1cc2c(cc1C)N(C)CCO2,10µM*,-21%,?,-15%,79%,nt
CCC(C)NCCCOc1cc(Cl)ccc1Cl (stereo not given),?,-23%,93,-21%,-21%,?
C=C1C=C(C(F)F)n2ncc(C(=O)NCc3ccccc3OC)c2N1,nt,-29%,nt,-19%,nt,nt
Cc1no[n+]([O-])c1COc1ccccc1/C=N/n1nnnc1N,?,?,-75*,?,-19%,?
Oc1c(C(Nc2cccc(C(F)(F)F)c2)c2ccncc2)ccc2cccnc12 (stereo not given),?,?,-99*,?,-16%,?
OC(CN1CCCC1)c1ccccc1 (stereo not given),nt,-18%,nt,-8%,nt,nt
O=C(C#Cc1ccccc1)Nc1ccc(F)cc1,?,?,-102*,?,11%,?

# High-throughput results from PubChem BioAssay.
